Among the data in ChEMBL document CHEMBL2218924, “A broad activity screen in support of a chemogenomic map for kinase signalling research and drug discovery” (Biochem J, 2013) are residual activity values, retold here.

For assay [1], the target named is Death-associated protein kinase 1 (Homo sapiens) (UniProt P53355). As to conditions: at 10 µM.
Assay [2] deals with Death-associated protein kinase 2 (Homo sapiens) (UniProt Q9UIK4). As to conditions: at 1 µM.
Assay [3] shares this target. Particulars: at 10 µM.
Assay [4] deals with T1, Serine/threonine-protein kinase DCLK2 (Homo sapiens) (UniProt Q8N568).
T1 sequence (whole entry): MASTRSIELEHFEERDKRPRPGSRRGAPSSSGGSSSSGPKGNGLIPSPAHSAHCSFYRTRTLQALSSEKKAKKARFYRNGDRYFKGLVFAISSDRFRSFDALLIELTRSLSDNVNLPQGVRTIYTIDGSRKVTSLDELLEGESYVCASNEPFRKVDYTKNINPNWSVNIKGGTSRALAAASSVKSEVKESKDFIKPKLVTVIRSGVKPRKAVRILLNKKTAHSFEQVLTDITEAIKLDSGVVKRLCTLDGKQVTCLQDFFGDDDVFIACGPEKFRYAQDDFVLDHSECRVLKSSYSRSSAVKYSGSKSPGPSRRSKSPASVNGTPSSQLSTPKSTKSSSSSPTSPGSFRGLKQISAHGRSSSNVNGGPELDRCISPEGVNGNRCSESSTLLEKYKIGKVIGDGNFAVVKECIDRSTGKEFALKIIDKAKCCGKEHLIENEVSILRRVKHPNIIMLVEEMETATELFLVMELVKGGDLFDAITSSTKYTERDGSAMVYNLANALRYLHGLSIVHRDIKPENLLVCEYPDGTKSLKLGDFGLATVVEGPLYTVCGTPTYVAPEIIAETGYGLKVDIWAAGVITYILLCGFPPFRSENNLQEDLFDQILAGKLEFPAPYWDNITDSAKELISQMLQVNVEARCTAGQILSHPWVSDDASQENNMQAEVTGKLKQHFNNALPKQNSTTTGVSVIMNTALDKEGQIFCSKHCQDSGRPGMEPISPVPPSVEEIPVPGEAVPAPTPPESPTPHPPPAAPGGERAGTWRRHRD
Particulars: at 10 µM.

For assay [5], the target named is T2, Myotonin-protein kinase (Homo sapiens) (UniProt Q09013).
T2 sequence (whole entry): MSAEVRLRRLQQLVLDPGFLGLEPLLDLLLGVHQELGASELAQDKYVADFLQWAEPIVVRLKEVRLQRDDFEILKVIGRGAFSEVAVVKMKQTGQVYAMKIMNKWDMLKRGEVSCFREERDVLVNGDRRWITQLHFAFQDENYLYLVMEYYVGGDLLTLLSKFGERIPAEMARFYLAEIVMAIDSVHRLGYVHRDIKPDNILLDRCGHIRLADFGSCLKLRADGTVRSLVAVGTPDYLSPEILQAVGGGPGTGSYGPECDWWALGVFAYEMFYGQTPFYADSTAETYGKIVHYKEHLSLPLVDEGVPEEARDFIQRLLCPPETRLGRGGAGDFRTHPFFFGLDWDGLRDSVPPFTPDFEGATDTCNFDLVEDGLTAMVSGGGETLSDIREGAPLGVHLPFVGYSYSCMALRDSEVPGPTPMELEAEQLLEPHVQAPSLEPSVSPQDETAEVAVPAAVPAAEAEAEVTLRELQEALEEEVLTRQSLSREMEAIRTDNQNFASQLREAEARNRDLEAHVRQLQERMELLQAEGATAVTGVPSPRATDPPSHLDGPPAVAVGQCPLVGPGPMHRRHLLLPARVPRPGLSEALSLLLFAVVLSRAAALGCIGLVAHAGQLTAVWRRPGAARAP
As to conditions: at 1 µM.

For assay [6], the target named is T2, Myotonin-protein kinase (Homo sapiens). Particulars: at 10 µM.
Assay [7] has as its target T3, Serine/threonine-protein kinase 17A (Homo sapiens) (UniProt Q9UEE5).
T3 sequence (whole entry): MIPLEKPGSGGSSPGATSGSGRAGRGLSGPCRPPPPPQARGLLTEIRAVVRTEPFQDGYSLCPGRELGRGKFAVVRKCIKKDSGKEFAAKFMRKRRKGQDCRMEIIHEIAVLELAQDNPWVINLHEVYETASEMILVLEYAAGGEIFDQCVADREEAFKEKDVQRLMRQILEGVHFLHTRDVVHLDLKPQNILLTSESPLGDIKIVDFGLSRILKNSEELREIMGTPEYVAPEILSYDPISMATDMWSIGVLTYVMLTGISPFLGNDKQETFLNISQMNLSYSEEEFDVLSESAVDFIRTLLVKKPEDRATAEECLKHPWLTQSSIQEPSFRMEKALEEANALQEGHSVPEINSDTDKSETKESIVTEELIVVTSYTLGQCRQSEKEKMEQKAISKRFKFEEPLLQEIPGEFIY
Particulars: at 1 µM.

The target of assay [8] is T3, Serine/threonine-protein kinase 17A (Homo sapiens). Particulars: at 10 µM.
The target of assay [9] is T4, Dual specificity tyrosine-phosphorylation-regulated kinase 2 (Homo sapiens) (UniProt Q92630).
T4 sequence (whole entry): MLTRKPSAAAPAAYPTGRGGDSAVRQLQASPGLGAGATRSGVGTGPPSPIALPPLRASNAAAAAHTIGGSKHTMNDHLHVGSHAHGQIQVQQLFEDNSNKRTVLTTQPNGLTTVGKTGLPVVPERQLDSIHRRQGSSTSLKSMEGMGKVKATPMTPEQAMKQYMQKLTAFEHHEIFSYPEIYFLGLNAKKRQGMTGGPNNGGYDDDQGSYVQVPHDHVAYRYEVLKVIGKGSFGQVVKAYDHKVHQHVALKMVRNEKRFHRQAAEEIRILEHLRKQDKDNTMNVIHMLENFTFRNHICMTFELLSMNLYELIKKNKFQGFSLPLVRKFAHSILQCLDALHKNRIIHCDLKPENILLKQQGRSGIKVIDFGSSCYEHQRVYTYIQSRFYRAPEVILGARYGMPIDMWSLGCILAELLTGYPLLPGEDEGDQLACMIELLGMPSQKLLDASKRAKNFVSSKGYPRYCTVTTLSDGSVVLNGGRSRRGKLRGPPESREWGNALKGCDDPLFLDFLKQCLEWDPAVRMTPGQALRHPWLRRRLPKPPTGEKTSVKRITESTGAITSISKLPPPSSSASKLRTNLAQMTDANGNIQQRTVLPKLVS
As to conditions: at 1 µM.

The target in assay [10] is T4, Dual specificity tyrosine-phosphorylation-regulated kinase 2 (Homo sapiens). Particulars: at 10 µM.
For assay [11], the target named is T5, Ephrin type-A receptor 1 (Homo sapiens) (UniProt P21709).
T5 sequence (whole entry): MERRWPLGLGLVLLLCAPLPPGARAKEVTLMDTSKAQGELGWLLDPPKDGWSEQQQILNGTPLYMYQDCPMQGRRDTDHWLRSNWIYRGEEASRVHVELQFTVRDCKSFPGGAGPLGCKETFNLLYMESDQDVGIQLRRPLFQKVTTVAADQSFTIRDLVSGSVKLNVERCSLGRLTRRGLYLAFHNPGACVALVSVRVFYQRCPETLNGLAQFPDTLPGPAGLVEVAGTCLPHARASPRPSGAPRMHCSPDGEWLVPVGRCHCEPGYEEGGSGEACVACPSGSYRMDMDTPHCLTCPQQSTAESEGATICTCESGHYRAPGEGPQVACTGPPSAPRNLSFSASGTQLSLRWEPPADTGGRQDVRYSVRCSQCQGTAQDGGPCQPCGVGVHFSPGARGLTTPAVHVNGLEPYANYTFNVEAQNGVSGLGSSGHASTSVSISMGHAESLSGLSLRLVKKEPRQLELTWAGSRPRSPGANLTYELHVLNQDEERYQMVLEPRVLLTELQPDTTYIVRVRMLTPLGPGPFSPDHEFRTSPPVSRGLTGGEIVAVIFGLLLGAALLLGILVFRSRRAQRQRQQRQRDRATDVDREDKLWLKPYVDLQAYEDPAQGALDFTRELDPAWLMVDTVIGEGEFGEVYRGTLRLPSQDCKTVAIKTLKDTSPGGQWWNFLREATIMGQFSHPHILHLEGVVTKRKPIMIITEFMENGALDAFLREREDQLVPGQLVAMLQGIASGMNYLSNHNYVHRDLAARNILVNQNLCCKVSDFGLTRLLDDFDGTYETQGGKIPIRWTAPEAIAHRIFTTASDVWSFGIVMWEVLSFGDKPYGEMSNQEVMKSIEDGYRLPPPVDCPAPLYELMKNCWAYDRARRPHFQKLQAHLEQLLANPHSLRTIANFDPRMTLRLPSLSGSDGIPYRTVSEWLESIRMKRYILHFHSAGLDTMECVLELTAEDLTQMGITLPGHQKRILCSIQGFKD
As to conditions: at 1 µM.

Assay [12] deals with T5, Ephrin type-A receptor 1 (Homo sapiens). Particulars: at 10 µM.
Assay [13] concerns the target Ephrin type-A receptor 2 (Homo sapiens) (UniProt P29317). As to conditions: at 1 µM.
The target is the same in assay [14]. Particulars: at 10 µM.
Assay [15] has as its target T6, Ephrin type-A receptor 3 (Homo sapiens) (UniProt P29320).
T6 sequence (whole entry): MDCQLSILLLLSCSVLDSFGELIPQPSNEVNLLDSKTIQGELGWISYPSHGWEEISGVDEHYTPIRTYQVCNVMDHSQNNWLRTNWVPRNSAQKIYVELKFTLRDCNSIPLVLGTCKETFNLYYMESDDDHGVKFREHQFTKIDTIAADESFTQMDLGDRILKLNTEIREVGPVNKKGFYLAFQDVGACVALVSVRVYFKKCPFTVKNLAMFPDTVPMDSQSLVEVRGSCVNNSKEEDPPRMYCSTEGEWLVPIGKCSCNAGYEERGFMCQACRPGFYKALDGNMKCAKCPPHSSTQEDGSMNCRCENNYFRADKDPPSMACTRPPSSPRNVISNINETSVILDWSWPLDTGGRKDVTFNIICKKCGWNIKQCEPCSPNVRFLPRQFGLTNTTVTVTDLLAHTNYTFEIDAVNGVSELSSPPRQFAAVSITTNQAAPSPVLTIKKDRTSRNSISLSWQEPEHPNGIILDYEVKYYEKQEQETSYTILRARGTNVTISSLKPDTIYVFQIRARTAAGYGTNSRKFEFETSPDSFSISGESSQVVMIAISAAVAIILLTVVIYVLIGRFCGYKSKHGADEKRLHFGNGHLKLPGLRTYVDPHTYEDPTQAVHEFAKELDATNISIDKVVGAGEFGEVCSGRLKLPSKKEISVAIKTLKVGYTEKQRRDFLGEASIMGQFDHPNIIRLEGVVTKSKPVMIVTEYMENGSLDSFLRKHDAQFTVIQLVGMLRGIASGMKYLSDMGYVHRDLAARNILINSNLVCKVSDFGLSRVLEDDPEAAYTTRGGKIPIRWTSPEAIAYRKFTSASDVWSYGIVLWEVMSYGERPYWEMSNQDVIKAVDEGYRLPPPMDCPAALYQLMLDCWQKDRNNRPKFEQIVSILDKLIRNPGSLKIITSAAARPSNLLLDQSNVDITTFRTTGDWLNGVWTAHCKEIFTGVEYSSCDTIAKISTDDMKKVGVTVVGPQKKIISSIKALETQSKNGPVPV
As to conditions: at 1 µM.

The target of assay [16] is T1, Serine/threonine-protein kinase DCLK2 (Homo sapiens). As to conditions: at 1 µM.
Assay [17] has as its target T7, Discoidin domain-containing receptor 2 (Homo sapiens) (UniProt Q16832).
T7 sequence (whole entry): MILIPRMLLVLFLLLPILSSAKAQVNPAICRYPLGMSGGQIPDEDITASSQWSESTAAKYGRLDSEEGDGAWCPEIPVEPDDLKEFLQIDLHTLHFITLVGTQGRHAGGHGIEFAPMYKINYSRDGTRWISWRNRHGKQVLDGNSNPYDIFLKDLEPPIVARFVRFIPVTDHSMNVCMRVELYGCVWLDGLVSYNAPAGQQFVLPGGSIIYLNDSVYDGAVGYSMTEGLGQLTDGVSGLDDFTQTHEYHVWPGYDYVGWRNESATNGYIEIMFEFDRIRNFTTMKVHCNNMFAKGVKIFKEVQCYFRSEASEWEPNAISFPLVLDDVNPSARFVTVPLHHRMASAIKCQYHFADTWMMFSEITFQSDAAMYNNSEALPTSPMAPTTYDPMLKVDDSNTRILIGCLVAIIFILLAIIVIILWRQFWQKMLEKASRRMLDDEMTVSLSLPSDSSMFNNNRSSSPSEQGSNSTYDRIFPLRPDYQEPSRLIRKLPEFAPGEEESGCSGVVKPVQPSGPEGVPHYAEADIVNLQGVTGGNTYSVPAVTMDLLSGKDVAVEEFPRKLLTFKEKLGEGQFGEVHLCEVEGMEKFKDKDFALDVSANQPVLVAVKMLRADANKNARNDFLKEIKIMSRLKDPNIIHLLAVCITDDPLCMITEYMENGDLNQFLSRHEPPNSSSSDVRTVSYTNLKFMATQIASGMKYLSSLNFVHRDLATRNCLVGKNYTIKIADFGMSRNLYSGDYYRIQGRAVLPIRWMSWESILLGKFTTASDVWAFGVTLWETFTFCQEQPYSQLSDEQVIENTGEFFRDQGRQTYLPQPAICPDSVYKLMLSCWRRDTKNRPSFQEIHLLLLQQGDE
As to conditions: at 1 µM.

In assay [18] the target is T7, Discoidin domain-containing receptor 2 (Homo sapiens). Particulars: at 10 µM.

Chain of Ephrin type-A receptor 2 (Homo sapiens) (P29317 whole entry): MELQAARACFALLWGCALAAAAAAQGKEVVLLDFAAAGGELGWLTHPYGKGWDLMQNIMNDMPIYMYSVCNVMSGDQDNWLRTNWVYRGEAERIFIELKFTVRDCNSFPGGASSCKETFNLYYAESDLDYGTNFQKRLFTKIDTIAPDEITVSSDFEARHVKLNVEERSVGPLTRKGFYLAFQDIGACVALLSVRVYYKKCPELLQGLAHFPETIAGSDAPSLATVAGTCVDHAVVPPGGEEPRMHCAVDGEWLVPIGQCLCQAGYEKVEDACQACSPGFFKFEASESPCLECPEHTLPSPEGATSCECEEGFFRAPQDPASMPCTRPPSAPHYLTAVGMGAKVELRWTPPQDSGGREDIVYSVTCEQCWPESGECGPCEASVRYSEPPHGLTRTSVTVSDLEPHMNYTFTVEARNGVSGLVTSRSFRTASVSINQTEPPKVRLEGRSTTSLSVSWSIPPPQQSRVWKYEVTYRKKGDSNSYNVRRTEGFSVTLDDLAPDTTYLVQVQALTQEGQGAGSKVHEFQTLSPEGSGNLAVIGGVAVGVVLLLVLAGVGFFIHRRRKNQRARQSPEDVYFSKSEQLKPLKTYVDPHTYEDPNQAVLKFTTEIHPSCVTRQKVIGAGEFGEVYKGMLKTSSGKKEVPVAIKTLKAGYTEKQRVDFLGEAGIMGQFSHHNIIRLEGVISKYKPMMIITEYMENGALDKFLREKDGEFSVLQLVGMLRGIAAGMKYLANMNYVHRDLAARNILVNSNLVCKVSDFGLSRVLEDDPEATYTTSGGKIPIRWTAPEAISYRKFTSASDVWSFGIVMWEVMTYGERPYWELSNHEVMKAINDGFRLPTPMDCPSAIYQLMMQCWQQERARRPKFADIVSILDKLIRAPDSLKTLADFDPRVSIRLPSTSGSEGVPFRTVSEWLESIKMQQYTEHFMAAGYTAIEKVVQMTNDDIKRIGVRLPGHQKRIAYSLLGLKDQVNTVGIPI
Chain of Death-associated protein kinase 2 (Homo sapiens) (Q9UIK4 whole entry, looked up): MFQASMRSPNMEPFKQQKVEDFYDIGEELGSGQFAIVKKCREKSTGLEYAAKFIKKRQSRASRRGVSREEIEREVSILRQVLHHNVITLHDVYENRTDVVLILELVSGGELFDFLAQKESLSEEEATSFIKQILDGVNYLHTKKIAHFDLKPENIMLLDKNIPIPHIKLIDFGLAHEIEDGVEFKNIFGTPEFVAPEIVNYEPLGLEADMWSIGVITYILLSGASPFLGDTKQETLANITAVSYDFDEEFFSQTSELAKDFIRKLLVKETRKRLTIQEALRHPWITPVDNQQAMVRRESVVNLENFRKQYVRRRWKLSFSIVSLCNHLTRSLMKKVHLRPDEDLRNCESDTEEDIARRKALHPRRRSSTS
Chain of Death-associated protein kinase 1 (Homo sapiens) (P53355 whole entry, looked up): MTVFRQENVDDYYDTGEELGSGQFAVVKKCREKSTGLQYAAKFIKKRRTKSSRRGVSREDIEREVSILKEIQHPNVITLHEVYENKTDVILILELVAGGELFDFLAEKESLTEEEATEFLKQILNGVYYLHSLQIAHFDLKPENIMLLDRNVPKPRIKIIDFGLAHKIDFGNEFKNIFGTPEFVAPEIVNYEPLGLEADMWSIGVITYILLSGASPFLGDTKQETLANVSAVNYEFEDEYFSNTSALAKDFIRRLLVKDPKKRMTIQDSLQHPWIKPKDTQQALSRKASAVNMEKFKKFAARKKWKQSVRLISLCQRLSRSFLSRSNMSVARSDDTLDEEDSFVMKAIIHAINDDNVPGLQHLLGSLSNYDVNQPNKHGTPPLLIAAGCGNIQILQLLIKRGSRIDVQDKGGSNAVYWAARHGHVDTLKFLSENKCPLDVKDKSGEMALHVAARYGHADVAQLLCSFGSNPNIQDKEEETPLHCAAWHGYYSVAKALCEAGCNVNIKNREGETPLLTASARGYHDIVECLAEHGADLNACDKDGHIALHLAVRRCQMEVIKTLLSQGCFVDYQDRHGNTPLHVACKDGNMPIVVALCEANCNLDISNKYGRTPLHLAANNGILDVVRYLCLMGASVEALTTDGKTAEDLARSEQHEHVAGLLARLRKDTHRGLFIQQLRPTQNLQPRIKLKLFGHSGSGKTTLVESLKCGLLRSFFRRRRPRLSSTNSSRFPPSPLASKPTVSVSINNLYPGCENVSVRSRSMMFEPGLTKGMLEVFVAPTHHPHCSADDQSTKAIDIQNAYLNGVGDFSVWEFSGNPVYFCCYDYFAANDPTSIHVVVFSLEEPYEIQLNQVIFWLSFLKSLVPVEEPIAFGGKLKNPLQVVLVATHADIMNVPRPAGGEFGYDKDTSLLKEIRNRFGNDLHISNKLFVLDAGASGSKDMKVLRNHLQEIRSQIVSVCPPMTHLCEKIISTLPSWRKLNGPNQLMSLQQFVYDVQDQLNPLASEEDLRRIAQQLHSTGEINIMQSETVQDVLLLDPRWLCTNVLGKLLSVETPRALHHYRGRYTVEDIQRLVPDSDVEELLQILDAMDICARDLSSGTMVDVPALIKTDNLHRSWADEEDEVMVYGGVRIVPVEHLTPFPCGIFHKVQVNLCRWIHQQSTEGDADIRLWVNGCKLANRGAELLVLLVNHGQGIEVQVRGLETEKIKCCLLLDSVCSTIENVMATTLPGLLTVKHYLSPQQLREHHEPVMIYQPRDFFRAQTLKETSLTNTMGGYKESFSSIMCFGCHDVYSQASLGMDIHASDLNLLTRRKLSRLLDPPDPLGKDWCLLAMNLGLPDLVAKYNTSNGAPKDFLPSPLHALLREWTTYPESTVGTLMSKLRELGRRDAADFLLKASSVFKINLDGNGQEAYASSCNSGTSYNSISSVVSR

Consider `O=c1cc(N2CCNCC2)oc2c(-c3ccccc3)cccc12`, for which the residual activity (as a rule, the signal under treatment as a percentage of the control signal) in assay [1] was 82%; in [2], 98%; in assay [3] it was 102%; in assay [4], 70%; in assay [5], 134%; in [6] it was 141%. Besides, the residual activity in [7] is 69%; in [8] it was 66%; in assay [9], 87%; in [10], 94%; in assay [11], 91%; in [12], 100%. Moreover, the residual activity in assay [13] was 99%; in assay [14], 97%; in assay [15] it was 91%.
With `O=C(c1ccccc1)c1ccc(N2CCOCC2)cc1O`, the residual activity turned out to be 100% in [1]; 89% in assay [2]; 64% in assay [16]; 93% in assay [4]; 111% in assay [17]; 93% in assay [18]. Further, the residual activity was 138% in assay [5]; 100% in assay [9]; 93% in assay [10]; 88% in assay [11]; 95% in [12]; 99% in assay [13]. Also, the residual activity in [14] amounted to 95%.
